From ChEMBL document CHEMBL1961873, “Compounds: GSK PKIS; Assays: Nanosyn kinase panel” (2012) come the findings set out here.

Molecules are shown by their SMILES.

Experiment [1] concerns Epidermal growth factor receptor (Homo sapiens), P00533 [T790M]. Particulars: at 1 µM.
Experiment [2] concerns Epidermal growth factor receptor (Homo sapiens), P00533 [L858R,T790M]. The note with it: at 0.1 µM.
Experiment [3] shares this test system. The note with it: at 1 µM.
The target in experiment [4] is Ephrin type-A receptor 2 (Homo sapiens) (UniProt P29317). The note with it: at 0.1 µM.
Experiment [5] has the same target. Particulars: at 1 µM.
Experiment [6] deals with T1, Ephrin type-A receptor 3 (Homo sapiens) (UniProt P29320).
T1 sequence (whole entry): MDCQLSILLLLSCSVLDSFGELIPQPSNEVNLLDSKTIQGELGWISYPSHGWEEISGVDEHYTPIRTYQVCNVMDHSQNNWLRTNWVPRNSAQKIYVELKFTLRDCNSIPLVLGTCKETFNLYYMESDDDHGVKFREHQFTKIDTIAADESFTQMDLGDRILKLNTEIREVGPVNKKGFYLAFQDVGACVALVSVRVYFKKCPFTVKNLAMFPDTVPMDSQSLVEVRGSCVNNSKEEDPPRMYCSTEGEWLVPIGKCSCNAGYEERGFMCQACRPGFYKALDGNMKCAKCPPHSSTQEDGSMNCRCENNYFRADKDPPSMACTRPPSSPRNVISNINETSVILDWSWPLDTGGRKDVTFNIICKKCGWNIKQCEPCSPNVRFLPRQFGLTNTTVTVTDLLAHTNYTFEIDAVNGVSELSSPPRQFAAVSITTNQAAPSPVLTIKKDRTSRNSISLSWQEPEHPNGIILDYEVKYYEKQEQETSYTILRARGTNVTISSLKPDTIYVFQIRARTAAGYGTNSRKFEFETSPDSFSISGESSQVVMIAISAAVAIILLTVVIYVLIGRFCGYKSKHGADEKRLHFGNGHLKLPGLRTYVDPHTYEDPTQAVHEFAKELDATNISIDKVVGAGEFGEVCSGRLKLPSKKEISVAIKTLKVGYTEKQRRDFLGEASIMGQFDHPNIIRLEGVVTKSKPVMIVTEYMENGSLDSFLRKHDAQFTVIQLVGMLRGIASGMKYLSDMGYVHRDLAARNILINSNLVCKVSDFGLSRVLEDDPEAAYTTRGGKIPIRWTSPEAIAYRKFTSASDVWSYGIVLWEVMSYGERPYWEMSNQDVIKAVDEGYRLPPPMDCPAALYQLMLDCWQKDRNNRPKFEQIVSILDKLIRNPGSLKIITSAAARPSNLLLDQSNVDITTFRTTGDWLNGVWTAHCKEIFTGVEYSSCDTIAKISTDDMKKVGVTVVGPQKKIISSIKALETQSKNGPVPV
The note with it: at 0.1 µM.

Experiment [7] deals with T1, Ephrin type-A receptor 3 (Homo sapiens). Particulars: at 1 µM.
The target of experiment [8] is Ephrin type-A receptor 4 (Homo sapiens) (UniProt P54764). Particulars: at 0.1 µM.
Chain of Ephrin type-A receptor 4 (Homo sapiens) (P54764 whole entry): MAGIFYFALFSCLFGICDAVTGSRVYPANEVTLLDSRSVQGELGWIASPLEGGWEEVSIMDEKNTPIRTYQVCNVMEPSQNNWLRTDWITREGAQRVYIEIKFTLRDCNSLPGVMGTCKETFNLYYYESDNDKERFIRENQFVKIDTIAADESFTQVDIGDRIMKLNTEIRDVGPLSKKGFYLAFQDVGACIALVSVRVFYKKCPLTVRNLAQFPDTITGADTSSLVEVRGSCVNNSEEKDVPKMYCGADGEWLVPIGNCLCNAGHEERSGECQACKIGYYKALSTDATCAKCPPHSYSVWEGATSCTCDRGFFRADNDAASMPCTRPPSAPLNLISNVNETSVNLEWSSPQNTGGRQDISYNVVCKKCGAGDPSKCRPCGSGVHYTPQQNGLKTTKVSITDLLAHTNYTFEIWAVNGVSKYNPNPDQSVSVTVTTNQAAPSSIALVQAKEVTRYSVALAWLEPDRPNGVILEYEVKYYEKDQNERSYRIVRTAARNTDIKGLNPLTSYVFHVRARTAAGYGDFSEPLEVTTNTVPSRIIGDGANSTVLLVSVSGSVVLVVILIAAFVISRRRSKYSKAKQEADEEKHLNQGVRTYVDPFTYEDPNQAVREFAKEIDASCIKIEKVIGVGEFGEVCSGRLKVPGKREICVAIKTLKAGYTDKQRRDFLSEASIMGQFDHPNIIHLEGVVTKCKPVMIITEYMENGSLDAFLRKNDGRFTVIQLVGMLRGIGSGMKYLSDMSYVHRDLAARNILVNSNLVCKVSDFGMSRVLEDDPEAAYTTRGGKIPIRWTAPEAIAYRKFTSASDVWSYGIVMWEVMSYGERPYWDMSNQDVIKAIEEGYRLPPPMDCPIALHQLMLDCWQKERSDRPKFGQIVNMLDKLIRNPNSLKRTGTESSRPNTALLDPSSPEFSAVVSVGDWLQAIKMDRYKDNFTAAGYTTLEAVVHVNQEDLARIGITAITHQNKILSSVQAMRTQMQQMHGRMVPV
For experiment [9] the target is unchanged. The note with it: at 1 µM.
The target in experiment [10] is T2, Ephrin type-B receptor 2 (Homo sapiens) (UniProt P29323).
T2 sequence (whole entry): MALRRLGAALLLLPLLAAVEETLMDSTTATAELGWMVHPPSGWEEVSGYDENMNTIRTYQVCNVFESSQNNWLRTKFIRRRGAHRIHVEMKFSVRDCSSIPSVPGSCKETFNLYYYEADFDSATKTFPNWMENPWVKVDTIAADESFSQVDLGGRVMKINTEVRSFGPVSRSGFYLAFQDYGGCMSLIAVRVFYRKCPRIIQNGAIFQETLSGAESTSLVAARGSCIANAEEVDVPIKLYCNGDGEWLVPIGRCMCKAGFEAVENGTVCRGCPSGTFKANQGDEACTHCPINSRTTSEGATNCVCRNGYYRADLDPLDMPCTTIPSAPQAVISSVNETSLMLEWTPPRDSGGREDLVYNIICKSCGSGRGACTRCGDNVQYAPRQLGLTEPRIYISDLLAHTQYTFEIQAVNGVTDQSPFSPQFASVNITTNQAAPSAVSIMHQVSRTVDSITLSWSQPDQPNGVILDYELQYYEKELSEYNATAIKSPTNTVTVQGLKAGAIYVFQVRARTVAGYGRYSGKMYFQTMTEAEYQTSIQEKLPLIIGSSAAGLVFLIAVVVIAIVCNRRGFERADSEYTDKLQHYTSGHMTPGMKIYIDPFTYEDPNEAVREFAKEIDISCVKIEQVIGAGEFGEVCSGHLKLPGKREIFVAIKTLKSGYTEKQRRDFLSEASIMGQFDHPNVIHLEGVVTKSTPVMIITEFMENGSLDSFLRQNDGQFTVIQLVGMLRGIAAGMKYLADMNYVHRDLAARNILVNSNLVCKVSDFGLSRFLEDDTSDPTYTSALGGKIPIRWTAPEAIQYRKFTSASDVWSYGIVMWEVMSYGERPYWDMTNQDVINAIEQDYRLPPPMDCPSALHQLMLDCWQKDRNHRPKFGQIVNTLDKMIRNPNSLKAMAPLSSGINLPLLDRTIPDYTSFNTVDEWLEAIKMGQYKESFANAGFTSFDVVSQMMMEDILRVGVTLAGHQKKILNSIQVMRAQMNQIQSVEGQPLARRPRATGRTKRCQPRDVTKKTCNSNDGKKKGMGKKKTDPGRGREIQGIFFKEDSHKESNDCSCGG
The note with it: at 0.1 µM.

Experiment [11] addresses T2, Ephrin type-B receptor 2 (Homo sapiens). Particulars: at 1 µM.
Experiment [12] has as its target T3, Ephrin type-B receptor 3 (Homo sapiens) (UniProt P54753).
T3 sequence (whole entry): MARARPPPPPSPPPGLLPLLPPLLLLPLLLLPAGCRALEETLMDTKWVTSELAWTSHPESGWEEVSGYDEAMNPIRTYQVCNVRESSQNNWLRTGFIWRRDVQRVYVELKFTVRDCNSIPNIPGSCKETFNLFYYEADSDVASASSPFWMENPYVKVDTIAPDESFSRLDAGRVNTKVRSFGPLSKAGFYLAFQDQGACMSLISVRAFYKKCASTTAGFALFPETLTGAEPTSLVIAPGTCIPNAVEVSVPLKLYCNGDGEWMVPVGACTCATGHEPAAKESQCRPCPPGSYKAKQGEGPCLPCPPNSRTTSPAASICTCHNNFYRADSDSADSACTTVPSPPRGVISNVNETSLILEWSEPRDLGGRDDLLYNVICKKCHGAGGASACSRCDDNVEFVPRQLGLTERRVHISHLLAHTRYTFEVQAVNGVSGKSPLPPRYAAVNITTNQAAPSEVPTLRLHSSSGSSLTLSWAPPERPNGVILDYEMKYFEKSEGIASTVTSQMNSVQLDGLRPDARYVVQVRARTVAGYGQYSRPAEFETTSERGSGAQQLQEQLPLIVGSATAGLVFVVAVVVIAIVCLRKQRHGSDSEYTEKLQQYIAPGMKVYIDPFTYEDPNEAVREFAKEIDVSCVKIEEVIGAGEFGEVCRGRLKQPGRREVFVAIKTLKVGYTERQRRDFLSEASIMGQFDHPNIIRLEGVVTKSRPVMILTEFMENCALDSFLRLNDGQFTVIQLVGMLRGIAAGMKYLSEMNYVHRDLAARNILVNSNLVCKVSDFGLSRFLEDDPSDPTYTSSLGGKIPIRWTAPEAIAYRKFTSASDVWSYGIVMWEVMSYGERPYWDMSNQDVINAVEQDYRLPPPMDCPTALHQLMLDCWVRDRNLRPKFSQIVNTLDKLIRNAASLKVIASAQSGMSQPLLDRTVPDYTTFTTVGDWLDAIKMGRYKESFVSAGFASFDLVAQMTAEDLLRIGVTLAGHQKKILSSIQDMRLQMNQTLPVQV
Particulars: at 1 µM.

The target in experiment [13] is T4, Ephrin type-B receptor 4 (Homo sapiens) (UniProt P54760).
T4 sequence (whole entry): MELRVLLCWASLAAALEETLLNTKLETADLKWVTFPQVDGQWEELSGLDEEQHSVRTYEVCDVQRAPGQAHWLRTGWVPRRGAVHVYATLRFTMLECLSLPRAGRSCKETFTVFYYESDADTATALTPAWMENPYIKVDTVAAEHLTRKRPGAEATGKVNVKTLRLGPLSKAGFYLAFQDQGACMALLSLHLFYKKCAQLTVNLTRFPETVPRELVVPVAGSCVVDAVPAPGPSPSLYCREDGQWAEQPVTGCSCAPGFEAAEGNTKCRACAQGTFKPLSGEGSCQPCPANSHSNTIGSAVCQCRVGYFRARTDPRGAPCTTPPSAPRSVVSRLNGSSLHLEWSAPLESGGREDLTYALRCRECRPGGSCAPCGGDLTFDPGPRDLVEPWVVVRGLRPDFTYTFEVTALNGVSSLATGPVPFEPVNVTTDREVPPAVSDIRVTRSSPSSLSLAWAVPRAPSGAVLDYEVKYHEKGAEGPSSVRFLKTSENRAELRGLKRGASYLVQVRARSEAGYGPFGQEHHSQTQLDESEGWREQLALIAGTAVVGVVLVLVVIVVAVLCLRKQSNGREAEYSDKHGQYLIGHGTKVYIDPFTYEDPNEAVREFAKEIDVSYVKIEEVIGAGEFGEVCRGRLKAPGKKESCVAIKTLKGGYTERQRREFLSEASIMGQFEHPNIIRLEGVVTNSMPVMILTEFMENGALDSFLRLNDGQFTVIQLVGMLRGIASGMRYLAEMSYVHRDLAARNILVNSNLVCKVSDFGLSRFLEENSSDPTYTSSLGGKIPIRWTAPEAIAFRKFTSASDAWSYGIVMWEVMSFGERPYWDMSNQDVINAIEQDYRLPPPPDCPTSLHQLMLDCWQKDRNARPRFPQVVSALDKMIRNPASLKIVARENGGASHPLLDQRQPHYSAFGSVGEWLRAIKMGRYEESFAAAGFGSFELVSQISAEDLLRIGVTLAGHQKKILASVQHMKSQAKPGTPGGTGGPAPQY
Particulars: at 0.1 µM.

Experiment [14] concerns the target T4, Ephrin type-B receptor 4 (Homo sapiens). The note with it: at 1 µM.
Experiment [15] deals with Receptor tyrosine-protein kinase erbB-2 (Homo sapiens) (UniProt P04626). The note with it: at 0.1 µM.
Chain of Receptor tyrosine-protein kinase erbB-2 (Homo sapiens) (P04626 whole entry): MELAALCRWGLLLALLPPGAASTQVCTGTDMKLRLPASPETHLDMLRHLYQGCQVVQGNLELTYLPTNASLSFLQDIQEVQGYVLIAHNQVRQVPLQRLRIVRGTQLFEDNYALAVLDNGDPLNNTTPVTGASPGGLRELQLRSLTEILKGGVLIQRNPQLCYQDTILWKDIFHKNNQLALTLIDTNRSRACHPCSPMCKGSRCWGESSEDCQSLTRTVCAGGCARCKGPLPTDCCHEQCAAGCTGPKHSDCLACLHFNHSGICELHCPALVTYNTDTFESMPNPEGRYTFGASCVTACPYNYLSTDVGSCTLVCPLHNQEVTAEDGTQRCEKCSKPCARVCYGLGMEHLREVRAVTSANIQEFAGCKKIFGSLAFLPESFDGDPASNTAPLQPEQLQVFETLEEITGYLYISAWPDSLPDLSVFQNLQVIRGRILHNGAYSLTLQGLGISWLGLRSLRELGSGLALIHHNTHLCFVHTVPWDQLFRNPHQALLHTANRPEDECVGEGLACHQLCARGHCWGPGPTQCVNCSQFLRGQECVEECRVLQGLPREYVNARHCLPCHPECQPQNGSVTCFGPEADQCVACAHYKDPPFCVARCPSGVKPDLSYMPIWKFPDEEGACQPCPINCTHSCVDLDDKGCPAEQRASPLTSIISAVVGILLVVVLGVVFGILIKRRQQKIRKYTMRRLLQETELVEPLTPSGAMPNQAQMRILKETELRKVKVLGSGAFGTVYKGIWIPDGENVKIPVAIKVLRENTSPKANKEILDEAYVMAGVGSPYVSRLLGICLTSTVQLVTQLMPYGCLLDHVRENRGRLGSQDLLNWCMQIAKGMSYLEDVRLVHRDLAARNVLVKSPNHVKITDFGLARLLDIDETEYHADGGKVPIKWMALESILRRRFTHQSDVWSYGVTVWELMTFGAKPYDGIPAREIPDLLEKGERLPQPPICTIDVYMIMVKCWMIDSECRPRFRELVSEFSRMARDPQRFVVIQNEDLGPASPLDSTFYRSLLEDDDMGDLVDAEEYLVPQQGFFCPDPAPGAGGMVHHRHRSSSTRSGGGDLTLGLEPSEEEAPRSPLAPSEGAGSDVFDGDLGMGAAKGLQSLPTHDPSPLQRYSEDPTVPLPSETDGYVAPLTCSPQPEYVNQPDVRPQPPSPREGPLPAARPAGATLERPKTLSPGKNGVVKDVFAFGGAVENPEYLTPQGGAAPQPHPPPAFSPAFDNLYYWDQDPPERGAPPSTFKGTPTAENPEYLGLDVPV
The target is the same in experiment [16]. Particulars: at 1 µM.
Experiment [17] has as its target Receptor tyrosine-protein kinase erbB-4 (Homo sapiens) (UniProt Q15303). Particulars: at 0.1 µM.
Experiment [18] has the same target. Particulars: at 1 µM.
In experiment [19] the target is Tyrosine-protein kinase Fer (Homo sapiens) (UniProt P16591). The note with it: at 0.1 µM.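 Also: reported figures are averaged percent inhibition of FER.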
Chain of Tyrosine-protein kinase Fer (Homo sapiens) (P16591 whole entry, looked up): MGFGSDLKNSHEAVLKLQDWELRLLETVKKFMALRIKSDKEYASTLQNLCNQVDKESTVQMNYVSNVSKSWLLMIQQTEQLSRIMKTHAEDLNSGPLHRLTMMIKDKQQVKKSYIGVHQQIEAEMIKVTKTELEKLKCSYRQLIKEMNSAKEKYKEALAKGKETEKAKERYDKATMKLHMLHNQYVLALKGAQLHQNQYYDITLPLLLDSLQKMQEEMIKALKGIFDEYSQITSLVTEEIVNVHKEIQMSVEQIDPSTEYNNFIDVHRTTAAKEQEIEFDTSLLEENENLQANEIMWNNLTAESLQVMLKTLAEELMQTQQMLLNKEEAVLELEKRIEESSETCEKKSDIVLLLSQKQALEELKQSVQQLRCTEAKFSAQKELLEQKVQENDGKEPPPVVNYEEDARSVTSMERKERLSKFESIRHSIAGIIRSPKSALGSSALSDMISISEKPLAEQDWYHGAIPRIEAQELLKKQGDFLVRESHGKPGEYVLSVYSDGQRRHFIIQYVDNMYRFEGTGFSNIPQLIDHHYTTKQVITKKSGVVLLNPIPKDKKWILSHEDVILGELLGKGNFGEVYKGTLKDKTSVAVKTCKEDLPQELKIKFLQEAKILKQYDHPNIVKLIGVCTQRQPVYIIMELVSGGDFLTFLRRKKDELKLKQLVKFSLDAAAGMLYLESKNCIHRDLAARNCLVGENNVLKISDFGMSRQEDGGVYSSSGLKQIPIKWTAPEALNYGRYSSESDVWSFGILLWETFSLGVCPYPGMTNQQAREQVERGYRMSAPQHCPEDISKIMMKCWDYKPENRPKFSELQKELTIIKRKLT
Experiment [20] addresses T3, Ephrin type-B receptor 3 (Homo sapiens). The note with it: at 0.1 µM.

Chain of Epidermal growth factor receptor (Homo sapiens), P00533 [T790M] (P00533 whole entry T790M): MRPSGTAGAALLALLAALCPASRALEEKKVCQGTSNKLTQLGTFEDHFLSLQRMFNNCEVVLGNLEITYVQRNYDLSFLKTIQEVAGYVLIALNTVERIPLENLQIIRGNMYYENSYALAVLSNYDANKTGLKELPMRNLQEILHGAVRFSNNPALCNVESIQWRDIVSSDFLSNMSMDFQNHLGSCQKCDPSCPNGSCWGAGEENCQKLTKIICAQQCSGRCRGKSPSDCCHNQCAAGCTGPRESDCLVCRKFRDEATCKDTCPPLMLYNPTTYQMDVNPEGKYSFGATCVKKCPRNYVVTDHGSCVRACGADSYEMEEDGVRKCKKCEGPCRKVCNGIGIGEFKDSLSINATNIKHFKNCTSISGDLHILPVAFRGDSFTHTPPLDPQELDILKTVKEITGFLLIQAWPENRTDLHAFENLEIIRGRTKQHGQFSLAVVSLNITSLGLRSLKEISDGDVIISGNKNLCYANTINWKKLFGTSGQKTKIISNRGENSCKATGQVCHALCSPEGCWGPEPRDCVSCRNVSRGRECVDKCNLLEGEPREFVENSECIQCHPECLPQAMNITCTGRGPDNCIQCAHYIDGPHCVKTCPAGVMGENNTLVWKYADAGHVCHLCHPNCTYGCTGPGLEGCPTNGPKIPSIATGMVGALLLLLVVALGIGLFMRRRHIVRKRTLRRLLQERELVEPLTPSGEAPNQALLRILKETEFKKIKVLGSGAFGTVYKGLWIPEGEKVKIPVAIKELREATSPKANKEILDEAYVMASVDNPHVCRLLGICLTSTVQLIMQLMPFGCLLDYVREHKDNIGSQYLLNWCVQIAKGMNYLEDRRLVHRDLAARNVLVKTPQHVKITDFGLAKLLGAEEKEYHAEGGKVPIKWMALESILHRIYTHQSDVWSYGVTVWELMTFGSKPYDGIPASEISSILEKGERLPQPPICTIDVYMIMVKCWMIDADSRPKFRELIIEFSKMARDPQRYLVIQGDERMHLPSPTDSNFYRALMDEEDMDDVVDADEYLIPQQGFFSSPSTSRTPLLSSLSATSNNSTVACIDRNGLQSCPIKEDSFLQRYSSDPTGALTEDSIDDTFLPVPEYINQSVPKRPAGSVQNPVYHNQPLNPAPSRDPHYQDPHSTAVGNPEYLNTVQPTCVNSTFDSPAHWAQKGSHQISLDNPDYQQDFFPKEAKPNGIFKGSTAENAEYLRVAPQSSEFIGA

Take `Fc1ccc(-c2nn3ncccc3c2-c2ccnc(Nc3ccc4c(c3)OCCO4)n2)cc1`: the inhibition in [1] came to 63.8%; in [2], 45.5%; in [3], 88.1%; in [4], 2.48%; in experiment [5], 14.4%; in experiment [6], 7.69%. The inhibition turned out to be 18.2% in experiment [7]; 17.1% in experiment [8]; 55.5% in experiment [9]; 34.3% in experiment [10]; 73.6% in experiment [11]; 16.2% in [12]. Besides, the inhibition turned out to be 20.1% in [13]; 64.8% in experiment [14]; 11% in experiment [15]; 41.4% in [16]; 84.3% in experiment [17]; 94.6% in [18]. Also, the inhibition in experiment [19] turned out to be 1.71%.
For `[O-][S+]1CCN(Cc2ccc(-c3ccc4ncnc(Nc5ccc(OCc6cccc(F)c6)c(Cl)c5)c4c3)o2)CC1`, the inhibition is 22% in experiment [1]; 1.22% in [2]; 5.52% in experiment [3]; 1.19% in experiment [4]; 0.52% in experiment [5]; 5.19% in experiment [6]. Besides, the inhibition came to 2.42% in experiment [7]; 7.3% in experiment [8]; 11.6% in experiment [9]; 9.52% in experiment [10]; 7.63% in experiment [11]; 3.69% in experiment [20]. Besides, the inhibition amounted to 7.49% in experiment [12]; 2.75% in experiment [13]; 4.27% in [14]; 78.4% in [15]; 79.9% in experiment [16]; 88.9% in [17]. In addition, the inhibition turned out to be 91.3% in [18] and 2.55% in experiment [19].
Take `Fc1ccc(-c2nn3ccccc3c2-c2ccncc2)cc1`: the inhibition in [4] is -1.52%; in experiment [5], -1.41%; in experiment [6] it was 3.94%; in [7], 5.1%; in experiment [8] it was 5.14%; in experiment [9], 11.7%. The inhibition in experiment [10] worked out at 5.2%; in [11], 17.7%; in experiment [20], 4.48%; in experiment [12], 8.05%; in [13], 1.73%; in experiment [14] it was 4.73%. In addition, the inhibition in [15] worked out at 1.52%; in [16] it was 2.31%; in experiment [17], 10.8%; in [18] it was 27.2%; in [19] it was 1.5%.
Consider `CC(=O)NCc1cccc(C#Cc2cncnc2Nc2ccc(OCc3cccc(F)c3)c(Cl)c2)c1`, for which the inhibition in experiment [1] was 0.3%; in experiment [2] it was 1.41%; in experiment [3], 1.74%; in experiment [4], -3.31%; in experiment [5], -4.19%; in experiment [6], -2.09%. Besides, the inhibition in experiment [7] was 0.64%; in [8], -2.22%; in experiment [10], 0.63%; in [11], -0.33%; in experiment [20], 2.82%; in [12], 2.99%. In addition, the inhibition is 0.57% in experiment [13]; 2.91% in experiment [14]; -0.95% in experiment [15]; -0.83% in [16]; 11.6% in experiment [17]; 50.4% in experiment [18]. Besides, the inhibition in experiment [19] stood at 2.72%.
